High-throughput results deposited in PubChem BioAssay by National Center for Advancing Translational Sciences (NCATS).
Caspase-1 inhib = caspase-1 (human) inhibition, allosteric or competitive; P29466; Caspase-1 enzyme, Ac-WEHD-AFC fluorogenic rate; Potency, µM (titrated, usually from 57.5 µM), without a hit: at the top dose activity change, negative = inhibition, hits mostly inhibitors; actives 0.03% (n = 75,000); AID 900;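 also: plate controls were vehicle for no effect and no substrate for full effect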
Target sequence (P29466 120-297 limits assumed): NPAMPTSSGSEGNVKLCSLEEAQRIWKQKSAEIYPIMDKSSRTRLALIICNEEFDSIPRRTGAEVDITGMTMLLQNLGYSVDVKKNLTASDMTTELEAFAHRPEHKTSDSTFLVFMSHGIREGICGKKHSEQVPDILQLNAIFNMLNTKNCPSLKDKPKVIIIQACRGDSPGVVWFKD
Target sequence (P29466 317-404 limits assumed): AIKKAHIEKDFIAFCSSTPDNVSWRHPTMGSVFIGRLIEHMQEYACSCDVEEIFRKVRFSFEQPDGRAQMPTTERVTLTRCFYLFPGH
Caspase-7 inhib = caspase-7 (human) inhibition, allosteric or competitive. P55210. recombinant caspase-7, Ac-DEVD-AFC fluorescence rate. Potency, µM (titrated, usually from 57.5 µM), inactives show top-dose activity change, negative = inhibition, usual class: inhibitors. actives 0.02% (n = 75,000). AID 889; active = well fitted inhibition curve with a large enough effect in the main read-out, with a control signal flat, not every such curve was filed as active; inconclusive = small, poorly fitted or top-dose-only effect, or a change in a side signal; also: % of control where 0% means no effect
Target sequence (P55210 24-198 limits assumed): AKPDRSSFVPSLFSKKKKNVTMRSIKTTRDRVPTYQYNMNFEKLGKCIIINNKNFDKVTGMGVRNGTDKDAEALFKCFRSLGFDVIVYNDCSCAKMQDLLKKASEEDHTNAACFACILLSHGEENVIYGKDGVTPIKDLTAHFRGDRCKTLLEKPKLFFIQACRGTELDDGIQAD
Target sequence (P55210 207-303 limits assumed): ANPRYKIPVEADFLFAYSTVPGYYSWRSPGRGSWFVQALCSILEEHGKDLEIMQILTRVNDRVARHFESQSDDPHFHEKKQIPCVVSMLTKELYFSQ
USP2a inhib = blocks human ubiquitin-specific protease USP2a; O75604; USP2a enzymatic assay, qHTS inhibition; Potency, µM (titrated, usually from 38.3 µM), for inactives: top-dose activity change, negative = inhibition, actives largely listed as inhibitors; actives 0.1% (n = 60,000); AID 927; also: nearly all actives have a fitted effect of over 60% in size
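USP2 core (20 nM final) was preincubated with compound for 30 min at RT in 20 mM Tris-HCl pH 8.0, 2 mM CaCl2, 2 mM beta-mercaptoethanol; Ub-PLA2 (20 nM) plus NBD C6-HPC (20 uM) then added, fluorescence read after 2.5 h.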
TSHR ag = activates the human thyroid stimulating hormone receptor | Potency, µM (titrated, usually from 57.1 µM), without a hit: at the highest dose activation, hits mostly activators | HEK293-CNG-TSHR cells (CNG channel as cAMP sensor), membrane potential dye, cAMP | P16473 | actives 0.48% (n = 73,000); active = well fitted activation curve with a large enough effect in the main read-out, with a control signal flat, not every such curve was filed as active; inconclusive = small, poorly fitted or top-dose-only effect, or a change in a side signal; inactive = no such curve, though single readings can be large or run the other way; % of control where 0% means no effect;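 also: the control signal comes from parental cells without the receptor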
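HEK 293 cells stably expressing TSHR and a modified CNG channel, with CNG-only parental cells as counterscreen, were preloaded 60 min at room temperature with membrane potential dye containing 100 uM RO 20-1724. Compound exposure was 30 min, and depolarization was read as fluorescence at 590 nm.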
CRE-bla Fsk = modulators of forskolin-stimulated CRE signaling in CHO cells | CHO CRE-bla reporter (cAMP response element driving beta-lactamase), forskolin EC10, beta-lactamase ratio | Potency, µM (highest dose often 38.2 µM), without a hit: at the top dose activity change, negative = inhibition, actives largely listed as activators | actives 2.5% (n = 71,000); active = well fitted activation curve with a large enough effect in the signal ratio, with a control signal flat, not every such curve was filed as active; inconclusive = small, poorly fitted or top-dose-only effect, or effect the other way, or a change in a side signal; the % refers to the signal ratio; also: % of control where 0% means no effect
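The 460nm/530nm emission ratio after CCF4 loading defined %Activity, from which AC50 values were obtained. CRE-bla CHO cells received compound dilution series together with an EC10 level of NKH 477 for 3 hours at 37 degrees Celsius.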
HEK293 cAMP ctrl = counter-screen for TSHR agonists: cAMP increase in parental HEK293. parental HEK293 CNG cAMP sensor, membrane potential fluorescence. Potency, µM (doses to about 57.1 µM), for inactives: top-dose activation, most hits filed as activators. actives 2.5% (n = 73,000). AID 938; also: % of control where 0% means no effect; nearly all actives have a fitted effect of over 55% in size
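Parental HEK 293 cells stably expressing a modified CNG channel (no TSHR) report cAMP rise as membrane depolarization. Membrane potential dye with 100 uM RO 20-1724 was loaded for 60 min at room temperature, then compound added for 30 min; fluorescence read at 590 nm.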
Numbers without * were called inactive; u = inconclusive; x = not tested or not shown; [ ] = remark or other dose. Compounds with a hit are over-represented: about 5% of the library has one in this group of screens. Unless noted, calls follow the shape of the dose curve; as a rule, active = well fitted curve in the direction sought with a large enough effect; inconclusive = small, poorly fitted or top-dose-only effect, or another doubt; inactive = no such curve, though single readings can be large; an effect the other way counts as inactive or inconclusive. Potency is read from the fitted curve at half-maximal effect.

SMILES	Caspase-1 inhib	Caspase-7 inhib	USP2a inhib	TSHR ag	CRE-bla Fsk	HEK293 cAMP ctrl
CCNc1ncc2nc(-c3ccc(Cl)cc3)c(=O)n(C[C@H]3CCCO3)c2n1	x	u	56.3%	4.2%	6.31µM*	5.7%
CCCOc1c(OC)cccc1C1CC(=O)Nc2cc3c(cc21)OCCO3 (stereo unspecified)	-1.5%	-2.6%	17.2%	u	u	15.8µM*
CCCN(Cc1cc2cc(C)ccc2[nH]c1=O)S(C)(=O)=O	-1.4%	-2.0%	44.9%	5.01µM*	u	10.2%
O=C(O)[C@H]1CC=CC[C@@H]1C(=O)Nc1cccc(O)c1	-0.4%[11.5 µM]	4.1%[11.5 µM]	x	-3.6%[11.4 µM]	0.6%[7.6 µM]	-2.4%[11.4 µM]
O=C(O)[C@H](Cc1cc(I)c(O)c(I)c1)C1CCCCC1	-6.0%[11.5 µM]	-0.1%[11.5 µM]	x	6.0%[11.4 µM]	-0.7%[7.6 µM]	2.6%[11.4 µM]
COc1ccc(OCc2nn3c(-c4ccccn4)nnc3s2)cc1	1.6%	-0.4%	7.3%	13.6%	19.1%	5.6%
c1csc(CNc2ccnc(-c3ccc4c(c3)OCO4)n2)c1	-4.0%	-1.2%	-24.7%	u	u	u
O=C(c1cc2c(s1)CCCC2)n1cccn1	1.0%	-3.1%	-11.1%	3.7%	-7.2%	10.7%
CCOc1ccc(-n2c(SCC(N)=O)nc3c([nH]c4ccccc43)c2=O)cc1	-2.3%	-2.0%	x	3.7%	-19.4%	0.9%
CC(C)(C)n1nnnc1C(c1ccccc1F)N(Cc1ccco1)CC1CCCO1 (stereo unspecified)	-1.6%	-1.1%	u	u	-2.4%	12.6µM*
O=C(CN1CCCN(Cc2ccc(F)cc2Cl)C1=O)NCc1ccccc1	1.0%	-2.2%	16.8%	25.1µM*	-12.8%	8.9%
OC(Cc1ccccc1)(Cc1ccccc1)c1ccccc1	-3.1%[11.5 µM]	-1.1%[11.5 µM]	x	8.6%[11.4 µM]	-11.4%[7.6 µM]	7.0%[11.4 µM]
CN(C)c1ncc2nc(-c3ccccc3)c(=O)n(CCC#N)c2n1	x	u	38.2%	2.9%	2.51µM*	12.1%
O=c1c(-c2cccs2)nc2cnc(N3CCOCC3)nc2n1Cc1ccc(F)cc1	x	u	86.7%	0.2%	u	8.4%
CCNc1ncc2nc(-c3ccc(F)cc3)c(=O)n(-c3ccc(OC)cc3)c2n1	x	u	62.5%	-5.6%	u	25.9%
CCN1c2ccccc2-c2nc3ccccc3n2C1c1cccnc1 (stereo unspecified)	x	u	12.1%	u	u	31.6µM*
Cc1nc(SCC(=O)NCc2ccco2)nc(C)c1C	-1.2%	6.8%	-5.7%	3.8%	u	-0.9%
Cc1cccn2cc(CCNC(=O)c3ccc(Br)o3)nc12	-2.0%	-6.9%	x	u	-13.9%	31.6µM*
O=C1[C@H]2[C@H]3[C@H](O)[C@H](O)C/C(=N/OCc4ccccc4)[C@@H]3CC[C@@H]2C(=O)N1c1cccc(Oc2ccccc2)c1	-0.8%[11.5 µM]	-0.3%[11.5 µM]	x	u	x	u
Cc1nc2ccccc2c(=O)n1NCc1cc(Br)cs1	3.2%	1.9%	-4.9%	u	-24.5%	15.8µM*
COc1ccc(NC(=O)c2cc(-c3ccc(C)o3)nc3ccccc23)cc1OC	-9.2%	-10.1%	44.4%	u	u	25.1µM*
Cn1c(C(=O)NCc2cccnc2)cc2sc(Cl)cc21	-3.8%	0.3%	x	u	x	25.1µM*
CCOC(C)(C)C	1.0%	0.1%	x	-6.8%	-0.7%	14.8%
CC1CCN(CC(=O)N2c3ccccc3Sc3cc4ccccc4cc32)CC1	-2.2%[11.5 µM]	0.1%[11.5 µM]	x	x	-10.6%[7.6 µM]	17.5%[11.4 µM]
OCc1ccncc1.OCc1ccncc1.[Cl][Pt]([Cl])([Cl])[Cl]	-0.7%[11.5 µM]	-1.8%[11.5 µM]	x	-0.9%[11.4 µM]	4.7%[7.6 µM]	-12.7%[11.4 µM]
SMILES	Caspase-1 inhib	Caspase-7 inhib	USP2a inhib	TSHR ag	CRE-bla Fsk	HEK293 cAMP ctrl
Cc1c(Cl)c(S(N)(=O)=O)cc(S(N)(=O)=O)c1NC(=O)c1ccc(Cl)cc1	0.2%[11.5 µM]	-3.5%[11.5 µM]	x	2.9%[11.4 µM]	-12.6%[7.6 µM]	6.3%[11.4 µM]
O=c1c(-c2ccc(Cl)cc2)nc2cnc(N3CCOCC3)nc2n1C[C@H]1CCCO1	x	u	57.7%	-6.0%	0.794µM*	6.5%
O=c1c(-c2ccc(F)cc2)nc2cnc(N3CCOCC3)nc2n1C[C@H]1CCCO1	x	u	16.5%	2.7%	1µM*	5.2%
Nc1ncnc2c1ncn2CCCCC(=O)O	3.2%[11.5 µM]	0.8%[11.5 µM]	x	-4.8%[11.4 µM]	-2.1%[7.6 µM]	6.1%[11.4 µM]
C[C@@]12CCC(=O)C=C1CC[C@H]1[C@H]3CC[C@](O)(C(=O)CO)[C@]3(C)CC[C@@H]12	x	x	x	x	u	6.2%
Cc1ccc(C(C(=O)NCc2ccco2)N(CCc2ccccc2)C(=O)Cn2nnc3ccccc32)o1 (stereo unspecified)	-4.0%	-0.7%	37.6%	u	-16.4%	12.6µM*
Cc1nc(NCCCn2ccnc2)c2oc3ccccc3c2n1	-0.4%	0.8%	-1.7%	9.0%	12.6µM*	12.4%
O=C(O)[C@@H]1CS[C@@]2(CCCN(Cc3ccccc3)C2)N1	0.3%[11.5 µM]	-0.5%[11.5 µM]	x	0.2%[11.4 µM]	9.8%[7.6 µM]	-3.6%[11.4 µM]
Cc1nc2ccccc2c2oc(C(=O)NCC3COc4ccccc4O3)cc12 (stereo unspecified)	1.0%	-4.0%	x	u	u	25.1µM*
Cc1cc2nc(C)n3c4ccccc4nc3n2n1	-0.2%	6.7%	-10.0%	16.6%	u	-0.5%
CCOC(=O)CCC(NC(=O)c1ccc(NCN2C(=O)c3ccccc3C2=O)cc1)C(=O)OCC (stereo unspecified)	-1.3%	0.6%	-3.0%	u	-0.6%	0.794µM*
CCCC[C@@H]1C[C@H]1C(NC(=O)c1cccnc1)c1ccc(Cl)cc1 (stereo partly specified)	-3.7%	-3.5%	x	u	-8.3%	25.1µM*
COc1ccc(-c2nn3c(-c4ccco4)nnc3s2)cc1OC	-1.6%	-0.5%	13.0%	2.5%	6.31µM*	-4.1%
C=CCn1c(SC(C)C(=O)NCc2ccc3c(c2)OCO3)nnc1C1CCCCC1 (stereo unspecified)	-1.0%	-0.1%	3.8%	u	-5.5%	2.51µM*
Cn1c(=O)n(Cc2ccccc2)c(=O)c2c1nc1n2CCCN1C1CCCCC1	-1.6%	-0.9%	11.9%	u	u	-50.3%
COc1ccc(NC(=O)c2cc(C)on2)cc1OC	-0.4%	-1.9%	-6.4%	-9.7%	2.5%	-0.7%
NC(=S)SCCC(=O)O	-2.7%[11.5 µM]	0.8%[11.5 µM]	x	3.6%[11.4 µM]	7.9%[7.6 µM]	-3.3%[11.4 µM]
O=c1c(-c2ccc(F)cc2)nc2cnc(Nc3ccccc3)nc2n1C[C@H]1CCCO1	x	u	34.6%	7.0%	0.251µM*	-1.0%
Cc1ccc(-c2nnc3n2N=C(c2ccc(Br)cc2)CS3)cc1	-0.6%	-2.7%	x	10.6%	10µM*	15.3%
CC(=O)c1ccc(N2CCN(C(=O)c3cc4c(-c5ccccc5F)nn(C)c4s3)CC2)cc1	-4.7%	-2.1%	x	13.3%	u	6.9%
